The supplement of paper PMC11732987, “Enantioselective OTUD7B fragment discovery through chemoproteomics screening and high-throughput optimisation” (Communications Chemistry, 2025)

Key:
Experiment in all cases: log2 ratio of Biotin-Ahx-Ub-VS probe labelling (fragment/DMSO); higher = less target engagement (more negative = stronger competition), active = hit call of the paper (q ≤ 0.05, log2 ratio ≤ -1)
Details in all cases: compound concentration: 200 uM; treatment time: 3 h
OTUD6B = target: T1, OTUD6B (UniProt Q8N6M0)
T1 sequence (whole entry): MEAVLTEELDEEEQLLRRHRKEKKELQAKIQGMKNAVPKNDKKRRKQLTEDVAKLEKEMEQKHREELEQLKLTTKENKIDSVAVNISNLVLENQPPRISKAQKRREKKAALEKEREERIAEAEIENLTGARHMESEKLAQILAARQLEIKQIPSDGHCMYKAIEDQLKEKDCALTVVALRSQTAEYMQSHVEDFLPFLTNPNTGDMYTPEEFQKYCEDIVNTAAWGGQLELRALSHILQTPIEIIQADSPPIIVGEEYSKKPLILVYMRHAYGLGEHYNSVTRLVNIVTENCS
Procedure, shortened: (§1)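 Using Biotin-Ahx-Ub-VS at 0.5 µM final for 1 h, DUBs were labelled in HEK293T lysate (495 µg per sample) that had first been treated in triplicate with fragment at 200 µM or vehicle for 3 h. NeutrAvidin enrichment, LysC and trypsin digestion and diaPASEF LC-MS/MS followed. Spectronaut label-free quantities were global-median-normalised. Values are average log2 fragment/vehicle ratios by unpaired t-test, using proteins with ≥2 unique peptides.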

OTUD7B = target: T2, OTUD7B (UniProt Q6GQQ9)
T2 sequence (whole entry): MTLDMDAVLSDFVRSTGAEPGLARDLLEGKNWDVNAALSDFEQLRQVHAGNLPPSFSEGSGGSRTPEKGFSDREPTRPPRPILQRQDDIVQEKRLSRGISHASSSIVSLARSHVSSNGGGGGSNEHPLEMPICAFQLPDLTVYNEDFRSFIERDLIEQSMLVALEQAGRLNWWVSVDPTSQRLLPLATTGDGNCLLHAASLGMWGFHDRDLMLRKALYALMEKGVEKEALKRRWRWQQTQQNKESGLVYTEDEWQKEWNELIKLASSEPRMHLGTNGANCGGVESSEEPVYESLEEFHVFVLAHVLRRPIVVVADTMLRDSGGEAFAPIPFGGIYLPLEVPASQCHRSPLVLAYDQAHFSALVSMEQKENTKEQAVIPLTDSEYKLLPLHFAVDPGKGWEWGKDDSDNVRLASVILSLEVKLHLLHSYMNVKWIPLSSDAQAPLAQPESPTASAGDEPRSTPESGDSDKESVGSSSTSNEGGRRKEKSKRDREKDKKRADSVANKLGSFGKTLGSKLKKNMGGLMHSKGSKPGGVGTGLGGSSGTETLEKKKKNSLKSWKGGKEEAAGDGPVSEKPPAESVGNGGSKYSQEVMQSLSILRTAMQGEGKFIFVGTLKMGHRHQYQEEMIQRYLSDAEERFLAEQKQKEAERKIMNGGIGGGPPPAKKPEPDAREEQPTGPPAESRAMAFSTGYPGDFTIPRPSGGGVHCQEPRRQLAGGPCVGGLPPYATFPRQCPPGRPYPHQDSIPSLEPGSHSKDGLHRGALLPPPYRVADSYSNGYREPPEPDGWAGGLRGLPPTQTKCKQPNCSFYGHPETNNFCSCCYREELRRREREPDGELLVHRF
Procedure, shortened: as §1

PRPF8 = PRPF8 (UniProt Q6P2Q9)
Procedure, shortened: as §1

PSMD7 = target: T3, PSMD7 (UniProt P51665)
T3 sequence (whole entry): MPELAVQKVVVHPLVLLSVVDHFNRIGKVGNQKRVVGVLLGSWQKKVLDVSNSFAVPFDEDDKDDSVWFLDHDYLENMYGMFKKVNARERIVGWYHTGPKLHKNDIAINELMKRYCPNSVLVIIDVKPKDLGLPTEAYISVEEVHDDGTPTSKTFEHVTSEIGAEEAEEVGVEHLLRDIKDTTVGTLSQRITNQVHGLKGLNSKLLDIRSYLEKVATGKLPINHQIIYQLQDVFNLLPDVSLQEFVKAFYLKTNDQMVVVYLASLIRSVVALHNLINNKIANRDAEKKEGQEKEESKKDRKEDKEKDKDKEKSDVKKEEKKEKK
Procedure, shortened: as §1

UCHL1 = UCHL1 (UniProt P09936)
UCHL1, sequence (P09936 whole entry, looked up): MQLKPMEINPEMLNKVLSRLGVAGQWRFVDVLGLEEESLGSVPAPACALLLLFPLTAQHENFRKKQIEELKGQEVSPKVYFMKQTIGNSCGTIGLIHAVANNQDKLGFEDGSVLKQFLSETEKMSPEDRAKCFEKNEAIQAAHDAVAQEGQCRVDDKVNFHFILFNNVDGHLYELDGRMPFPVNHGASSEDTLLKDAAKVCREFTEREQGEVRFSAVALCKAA
Procedure, shortened: as §1

UCHL3 = target: T4, UCHL3 (UniProt P15374)
T4 sequence (whole entry): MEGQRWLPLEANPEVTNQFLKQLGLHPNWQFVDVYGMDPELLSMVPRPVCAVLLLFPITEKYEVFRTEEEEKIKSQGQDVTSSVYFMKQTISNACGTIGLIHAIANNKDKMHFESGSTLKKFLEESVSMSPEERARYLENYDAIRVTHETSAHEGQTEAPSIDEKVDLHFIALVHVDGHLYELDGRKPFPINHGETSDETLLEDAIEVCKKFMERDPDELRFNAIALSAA
Procedure, shortened: as §1

UCHL5 = target: T5, UCHL5 (UniProt Q9Y5K5)
T5 sequence (whole entry): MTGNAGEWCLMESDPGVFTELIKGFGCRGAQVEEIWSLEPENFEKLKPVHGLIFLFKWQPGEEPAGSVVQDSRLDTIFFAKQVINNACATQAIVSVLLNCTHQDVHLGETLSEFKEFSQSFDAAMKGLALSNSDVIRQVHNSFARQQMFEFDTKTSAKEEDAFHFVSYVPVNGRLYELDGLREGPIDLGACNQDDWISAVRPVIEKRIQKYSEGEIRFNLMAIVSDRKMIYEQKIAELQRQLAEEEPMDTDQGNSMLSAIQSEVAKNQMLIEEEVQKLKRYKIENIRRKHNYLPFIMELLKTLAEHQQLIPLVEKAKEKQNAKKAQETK
Procedure, shortened: as §1

USP10 = USP10 (UniProt Q14694)
USP10, sequence (Q14694 whole entry): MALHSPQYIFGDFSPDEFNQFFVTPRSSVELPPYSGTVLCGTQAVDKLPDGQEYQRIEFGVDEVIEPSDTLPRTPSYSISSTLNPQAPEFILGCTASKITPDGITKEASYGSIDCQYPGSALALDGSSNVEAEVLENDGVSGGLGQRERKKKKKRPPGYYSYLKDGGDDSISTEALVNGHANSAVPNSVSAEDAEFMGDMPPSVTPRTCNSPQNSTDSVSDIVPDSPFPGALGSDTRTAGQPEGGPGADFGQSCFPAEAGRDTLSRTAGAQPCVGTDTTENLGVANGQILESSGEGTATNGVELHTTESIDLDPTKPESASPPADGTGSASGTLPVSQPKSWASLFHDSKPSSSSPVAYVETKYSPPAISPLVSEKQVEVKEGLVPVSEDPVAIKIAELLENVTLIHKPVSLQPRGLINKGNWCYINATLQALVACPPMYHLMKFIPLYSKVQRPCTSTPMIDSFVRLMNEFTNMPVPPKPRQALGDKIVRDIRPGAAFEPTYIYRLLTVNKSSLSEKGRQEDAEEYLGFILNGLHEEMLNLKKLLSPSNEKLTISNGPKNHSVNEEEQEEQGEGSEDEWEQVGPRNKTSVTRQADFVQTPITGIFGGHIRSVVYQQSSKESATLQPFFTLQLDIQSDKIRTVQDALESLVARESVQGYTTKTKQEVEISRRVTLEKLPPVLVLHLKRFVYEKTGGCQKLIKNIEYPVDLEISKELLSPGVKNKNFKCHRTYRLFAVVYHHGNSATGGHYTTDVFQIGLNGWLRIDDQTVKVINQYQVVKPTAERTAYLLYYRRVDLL
Procedure, shortened: as §1

USP15 = target: T6, USP15 (UniProt Q9Y4E8)
T6 sequence (whole entry): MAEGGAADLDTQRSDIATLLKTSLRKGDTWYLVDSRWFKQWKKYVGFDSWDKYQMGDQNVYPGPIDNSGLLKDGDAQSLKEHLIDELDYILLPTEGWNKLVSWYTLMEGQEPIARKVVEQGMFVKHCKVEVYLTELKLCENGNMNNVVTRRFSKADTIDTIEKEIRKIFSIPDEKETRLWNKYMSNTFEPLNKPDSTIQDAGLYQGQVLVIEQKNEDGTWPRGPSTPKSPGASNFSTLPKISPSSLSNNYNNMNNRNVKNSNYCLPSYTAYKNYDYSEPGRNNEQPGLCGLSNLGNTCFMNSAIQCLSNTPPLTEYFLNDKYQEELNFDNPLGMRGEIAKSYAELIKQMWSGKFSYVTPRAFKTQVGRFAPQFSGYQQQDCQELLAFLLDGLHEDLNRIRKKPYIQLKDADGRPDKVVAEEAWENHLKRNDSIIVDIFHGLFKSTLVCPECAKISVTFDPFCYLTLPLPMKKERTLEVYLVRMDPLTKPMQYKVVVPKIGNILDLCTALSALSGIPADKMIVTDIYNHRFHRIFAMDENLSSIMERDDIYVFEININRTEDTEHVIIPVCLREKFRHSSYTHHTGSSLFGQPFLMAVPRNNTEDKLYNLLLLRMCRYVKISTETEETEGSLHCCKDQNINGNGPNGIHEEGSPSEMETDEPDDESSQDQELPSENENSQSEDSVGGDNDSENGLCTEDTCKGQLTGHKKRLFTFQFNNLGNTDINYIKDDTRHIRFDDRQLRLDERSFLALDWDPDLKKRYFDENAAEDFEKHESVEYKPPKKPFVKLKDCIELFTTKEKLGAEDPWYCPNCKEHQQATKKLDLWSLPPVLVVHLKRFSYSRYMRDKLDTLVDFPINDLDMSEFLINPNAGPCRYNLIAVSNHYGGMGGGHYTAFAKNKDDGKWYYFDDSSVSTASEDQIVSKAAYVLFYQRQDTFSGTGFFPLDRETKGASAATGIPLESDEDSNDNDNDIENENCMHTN
Procedure, shortened: as §1

USP16 = USP16 (UniProt Q9Y5T5)
USP16, sequence (Q9Y5T5 whole entry, looked up): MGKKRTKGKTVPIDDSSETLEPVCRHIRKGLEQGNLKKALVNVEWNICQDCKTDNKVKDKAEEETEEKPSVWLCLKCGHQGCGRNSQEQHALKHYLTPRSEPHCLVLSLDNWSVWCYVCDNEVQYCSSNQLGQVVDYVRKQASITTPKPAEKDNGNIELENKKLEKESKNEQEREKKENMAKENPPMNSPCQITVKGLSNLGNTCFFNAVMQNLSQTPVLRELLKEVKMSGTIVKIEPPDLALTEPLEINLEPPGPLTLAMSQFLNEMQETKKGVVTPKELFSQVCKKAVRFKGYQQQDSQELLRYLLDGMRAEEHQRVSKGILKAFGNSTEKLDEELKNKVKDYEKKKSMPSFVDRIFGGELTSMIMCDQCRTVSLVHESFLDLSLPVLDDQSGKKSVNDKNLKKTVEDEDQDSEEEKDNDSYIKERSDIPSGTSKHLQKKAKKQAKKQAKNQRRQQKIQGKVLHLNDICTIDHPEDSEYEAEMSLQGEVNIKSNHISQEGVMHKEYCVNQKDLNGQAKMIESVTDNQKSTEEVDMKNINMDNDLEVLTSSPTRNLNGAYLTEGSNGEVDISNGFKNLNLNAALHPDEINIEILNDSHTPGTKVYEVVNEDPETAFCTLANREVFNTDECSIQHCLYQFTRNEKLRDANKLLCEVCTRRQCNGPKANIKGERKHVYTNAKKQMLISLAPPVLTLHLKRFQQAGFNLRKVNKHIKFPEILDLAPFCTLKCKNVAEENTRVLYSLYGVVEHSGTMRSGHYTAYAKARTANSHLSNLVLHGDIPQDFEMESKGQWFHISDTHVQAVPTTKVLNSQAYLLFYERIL
Procedure, shortened: as §1

Measured: log2 ratio of Biotin-Ahx-Ub-VS probe labelling

Cc1nc(-c2cccc(NC(=O)CCl)c2)cs1
inactive: OTUD6B -0.247 | OTUD7B -0.69 | PRPF8 0.052 | PSMD7 -0.167 | UCHL1 -0.133 | UCHL3 -0.844 | UCHL5 -0.43 | USP10 -0.202 | USP15 -0.235 | USP16 -0.418
